Experimental data published in PubChem BioAssay.
Values joined by “and” are separate entries in the source; they are usually repeats but may differ in a detail not shown here. Identical values can stand only once. Active and inactive are the calls of the source. Rule as the data show it, unless noted: active = parasite load remaining mostly below about 12% (no sharp cut-off); inactive = mostly above about 10%.

Key:
[1] = liver-stage malaria parasite growth inhibition, primary screen, cell-based, HepG2, luciferase luminescence, HepG2 viability (AID 624349);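 also: 100% = mean of DMSO negative control wells on the same plate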; conditions: P. berghei liver stage in HepG2, luciferase luminescence, concentration not given here; parasite load remaining: stronger effect = lower value; viability: measured here: HepG2 viability without parasites
[2] = stimulators of nuclear beta-catenin in C2C12, primary screen, imaging, WNT3A-conditioned medium, mouse C2C12, NPC library (AID 1117326; in the data active = nuclear beta-catenin stimulation mostly above about 4.2%, no sharp cut-off; inactive = mostly below about 10%; also: reference of the scale not given here); conditions: stronger effect = higher value
[3] = stimulators of insulin release from INS-1E, primary screen, cell-based, 5 mM glucose, NPC library (AID 1117329;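 active = compound raises insulin release from rat beta cells at 5 mM glucose, no numeric limit stated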; also: reference of the scale not given here); conditions: rat INS-1E insulin secretion, at 10 µM, stronger effect = higher value
[4] = growth inhibition of GSK3B-pretreated HCT116 cells – cell-based, CellTiter-Glo, 0.2 to 20 µM (AID 1117336;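 active = compounds lowering colon cancer cell viability after pretreatment blocking the GSK3B kinase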); conditions: HCT116 viability after GSK3B inhibitor, at 20 µM, stronger effect = higher value
[5] = inhibition of endothelial tube formation, primary screen, imaging, VEGF stimulated, CD31 staining, tube area, NPC library (AID 1117340;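 active = compound that reduces growth-factor-driven endothelial tube area in a mixed cell culture, no cutoff stated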); conditions: VEGF-stimulated ADSC/ECFC co-culture, at 10 µM, stronger effect = higher value
[6] = glucagon-like peptide 1 release enhancers, primary assay, NCI-H716 cell line, NPC library (AID 1117341;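 active = compound raises GLP1 secretion from the human gut endocrine cells, with no numeric limit stated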; also: reference of the scale not given here); conditions: NCI-H716 cells, at 10 µM, stronger effect = higher value
[7] = HCT116 colon cancer cell growth inhibition, primary screen, CellTiter-Glo luminescence, NPC library (AID 1117342;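 active = compounds that lower survival of HCT116 colon cancer cells in the luminescence readout, no numeric limit stated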); conditions: at 20 µM (top of the series)
[8] = CellTiter-Glo luminescent readout of SW480 viability loss, NPC library primary (AID 1117343;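 active = compounds that lower viability of the colon cancer cells in the luminescence readout, with no numeric limit stated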); conditions: CellTiter-Glo luminescence; at 20 µM (top of the series)
[9] = decreased DLD-1 cellular survival, CellTiter-Glo luminescent readout, NPC compound collection, primary HTS (AID 1117346;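 active = compounds that lower survival of DLD-1 colon cancer cells in the luminescence readout, no cutoff given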); conditions: DLD-1 viability, CellTiter-Glo luminescence; at 20 µM (top of the series)
[10] = molecular target: 6-phosphogluconate dehydrogenase, decarboxylating (Homo sapiens) (UniProt P52209); experiment: 6PGD enzyme inhibitors, primary screen, biochemical, human, recombinant enzyme, NADPH absorbance (AID 1159550;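 active = at least 20% inhibition of 6-phosphogluconate dehydrogenase activity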); conditions: recombinant 6PGD, NADPH absorbance 341 nm; at 10 µM; stronger effect = higher value
Chain of 6-phosphogluconate dehydrogenase, decarboxylating (Homo sapiens) (P52209 whole entry, looked up): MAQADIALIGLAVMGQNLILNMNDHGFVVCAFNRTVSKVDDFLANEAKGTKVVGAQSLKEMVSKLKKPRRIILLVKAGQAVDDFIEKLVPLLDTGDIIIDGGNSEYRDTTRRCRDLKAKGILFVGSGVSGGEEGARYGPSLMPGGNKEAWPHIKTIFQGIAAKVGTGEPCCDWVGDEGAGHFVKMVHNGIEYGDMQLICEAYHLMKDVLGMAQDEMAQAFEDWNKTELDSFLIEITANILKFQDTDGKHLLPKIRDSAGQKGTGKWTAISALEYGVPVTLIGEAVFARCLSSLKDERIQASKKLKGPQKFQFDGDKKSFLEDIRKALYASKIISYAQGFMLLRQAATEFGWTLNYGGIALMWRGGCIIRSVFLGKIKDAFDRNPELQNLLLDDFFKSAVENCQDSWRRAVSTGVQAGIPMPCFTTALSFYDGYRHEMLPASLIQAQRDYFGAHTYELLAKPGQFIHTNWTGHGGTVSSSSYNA

| SMILES | parasite load remaining [1] | viability [1] | nuclear beta-catenin stimulation ([2]; at 10 µM) | nuclear beta-catenin stimulation ([2]; stimulation, at 2 µM) [%] | insulin secretion stimulation [3] | viability decrease [4] | tube area decrease [5] | GLP1 secretion stimulation [6] | inhibition of viability [7] | viability decrease (inhibition) [8] | viability decrease (inhibition) [9] | inhibition [10] |
| --- | --- | --- | --- | --- | --- | --- | --- | --- | --- | --- | --- | --- |
| CC(NCCC(c1ccccc1)c1ccccc1)c1ccccc1 (centres undefined) | -2.42% (inactive) and 196% (inactive) and 56% (inactive) | 7.6% and 63.1% and 81.9% | 27.6% (inactive) | -0.2 | 4.5% (inactive) | 99.5% (active) | 15.4% (inactive) | -2.1% (inactive) | 99.3% (active) | 102% (active) | 89% (active) | 4.5% (inactive) |
| Nc1ccc(C(=O)O)cc1 | 102% (inactive) and 75.6% (inactive) | 74.3% and 91.3% | -0.9% (inactive) | 0.3 | -1% (inactive) | 2.35% (inactive) | -16.4% (inactive) | 0.8% (inactive) | -6.1% (inactive) | 13.3% (inactive) | -4.7% (inactive) | 6.16% (inactive) |
| CO/N=C1\CN(c2nc3c(cc2F)c(=O)c(C(=O)O)cn3C2CC2)CC1CN (centres undefined) | 155% (inactive) and 46.4% (inactive) | 85.7% and 106% | 4.1% (inactive) | 3.4 | 3% (inactive) | -23.6% (inactive) | -6.9% (inactive) | 1.1% (inactive) | -15% (inactive) | -14.7% (inactive) | -7.2% (inactive) | 2.88% (inactive) |
| CC(=O)Oc1cccc(O)c1 | 139% (inactive) and 53% (inactive) | 92.8% and 100% | 0.7% (inactive) | 2 | 2.6% (inactive) | 0.4% (inactive) | 20.9% (inactive) | 1.4% (inactive) | 3.03% (inactive) | 29.4% (inactive) | -7.4% (inactive) | 8.3% (inactive) |
| O=c1ccc2ccccc2o1 | 71% (inactive) | 94.5% | -0.2% (inactive) | -0.6 | -1.8% (inactive) | 3.65% (inactive) | -29.2% (inactive) | 2.9% (inactive) | 12.6% (inactive) | 19.6% (inactive) | 6% (inactive) | -18.6% (inactive) |
| CC1CCC(NC(=O)N(CCCl)N=O)CC1 (centres undefined) | 62.2% (inactive) and 25.6% (inactive) | 87.1% and 108% | 5.9% (inactive) | 4.9 | 2% (inactive) | -24.4% (inactive) | 25.1% (inactive) | 1.7% (inactive) | -2.27% (inactive) | 12.6% (inactive) | -14.1% (inactive) | 2.66% (inactive) |
| C=C1c2cccc(O)c2C(O)=C2C(=O)[C@]3(O)C(O)=C(C(N)=O)C(=O)[C@@H](N(C)C)[C@@H]3[C@@H](O)[C@H]12 | 89.4% (inactive) and 160% (inactive) and 38% (inactive) | 79.4% and 68.3% and 93.9% | 3.6% (inactive) | 2.7 | -1.8% (inactive) | -253% (inactive) | 9.7% (inactive) | 0.4% (inactive) | -0.33% (inactive) | -1.7% (inactive) | 58.4% (active) | 13.8% (inactive) |
| O=C(O)c1ccccc1C(=O)Nc1ccc(S(=O)(=O)Nc2nccs2)cc1 | 89% (inactive) and 53.5% (inactive) and 22.8% (inactive) | 103% and 81.4% and 87.5% | 0.8% (inactive) | 0.7 | -2.1% (inactive) | -13.1% (inactive) | 3.3% (inactive) | 1.4% (inactive) | -16.3% (inactive) | 20.3% (inactive) | -5.15% (inactive) | 5.34% (inactive) |
| Cc1cc(CC(=O)O)n(C)c1C(=O)c1ccc(Cl)cc1 | 103% (inactive) and 101% (inactive) and 54.3% (inactive) | 94.3% and 67.7% and 106% | -0.6% (inactive) | 1.7 | 2.6% (inactive) | -27.2% (inactive) | 15.1% (inactive) | -1.1% (inactive) | 1.13% (inactive) | 14.7% (inactive) | -17.6% (inactive) | -4.85% (inactive) |
| Cc1c(N(C)CS(=O)(=O)O)c(=O)n(-c2ccccc2)n1C | 109% (inactive) and 141% (inactive) and 63.8% (inactive) | 100% and 88.3% and 95.6% | -0.4% (inactive) | 0.9 | -0.6% (inactive) | 1.05% (inactive) | -53.1% (inactive) | 2.4% (inactive) | 3% (inactive) | 23.9% (inactive) | 3.35% (inactive) | 19.3% (inactive) |
| O=C(O)CCCCC1CCSS1 (centres undefined) | 165% (inactive) | 96.8% | 0% (inactive) | -0.2 | -1.9% (inactive) | 3.2% (inactive) | 10.9% (inactive) | 0.5% (inactive) | 14.7% (inactive) | 29.9% (inactive) | -0.7% (inactive) | 14.8% (inactive) |
| O=c1oc2c(O)c(O)cc3c(=O)oc4c(O)c(O)cc1c4c23 | 130% (inactive) | 65.1% | -1.4% (inactive) | 2.3 | -0.1% (inactive) | 24.7% (inactive) | 58% (active) | -2.3% (inactive) | 19.7% (inactive) | 75.1% (active) | 30.7% (inactive) | -6.65% (inactive) |
